Test systems include MOLT-4 leukemia; SR leukemia; RPMI-8226 leukemia; OVCAR-8 ovarian; OVCAR-5 ovarian; SK-OV-3 ovarian; IGROV1 ovarian; OVCAR-3 ovarian; HS 578T breast; NCI/ADR-RES ovarian; T-47D breast; BT-549 breast; MDA-MB-435 melanoma; SW-620 colon; MCF7 breast; HCT-116 colon; HCC-2998 colon; KM12 colon; OVCAR-4 ovarian.
Test in all cases: NCI-60 one-dose screen, 48 h (100 = growth as untreated, 0 = no growth, -100 = all killed)
Common to all, as to conditions: 10 µM unless noted

We go through eight compounds from PubChem BioAssay (NCI).

Molecules are shown by their SMILES. Several values for one entry are separate records, joined by “and”; a condition that tells them apart may be missing. Identical values can stand only once. This is part of a sample that, as a whole, favours compounds with a hit. Of some 83,000 tested, about 20% had one in any assay.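 Values shown are percent growth following 48 h exposure of cells in 96-well plates to a single concentration of compound; below 10 was considered active.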 Values without a mark were called inactive. Activity calls are given as the source filed them.

As for `C=CC[PH+](c1ccccc1)c1ccccc1.C=CC[PH+](c1ccccc1)c1ccccc1.[Pt+2].[S-]c1nc2ccccc2[nH]1.[S-]c1nc2ccccc2[nH]1`, the growth is 0.306% (active) with MOLT-4 leukemia; 4.38% (active) in the experiment on SR leukemia; -19.1% (active) in the experiment on RPMI-8226 leukemia; 2.64% (active) with OVCAR-8 ovarian; -3.98% (active) in the experiment with OVCAR-5 ovarian; 8.34% (active) with SK-OV-3 ovarian. Further, the growth in the experiment with IGROV1 ovarian was -23.4% (active); in the experiment with OVCAR-3 ovarian it was -23.3% (active); with HS 578T breast, -16.6% (active); in the experiment with NCI/ADR-RES ovarian, 88.4%; in the experiment on T-47D breast, -6.06% (active); in the experiment on BT-549 breast, -28.1% (active). In addition, the growth is -50.5% (active) in the experiment on MDA-MB-435 melanoma; 3.79% (active) with SW-620 colon; 3.99% (active) in the experiment with MCF7 breast; -29.7% (active) in the experiment with HCT-116 colon; -33.2% (active) in the experiment on HCC-2998 colon; -63% (active) in the experiment with KM12 colon.
In the case of `C=CC1CN2CCC1CC2C(O)c1ccnc2ccccc12` (configuration not stated), the growth was 258% in the experiment on MOLT-4 leukemia; 344% in the experiment with SR leukemia; 213% with RPMI-8226 leukemia; 127% in the experiment with OVCAR-8 ovarian; 116% with OVCAR-5 ovarian; 133% in the experiment on SK-OV-3 ovarian. Also, the growth was -15.5% (active) with NCI/ADR-RES ovarian; 135% with T-47D breast; 181% in the experiment on BT-549 breast; 128% with MDA-MB-435 melanoma; 112% with SW-620 colon; 116% with MCF7 breast. Further, the growth in the experiment with HCT-116 colon was 110%; in the experiment with KM12 colon it was 115%.
For the compound `O=Cc1cn(Cc2ccccc2)c2ccccc12`, the growth in the experiment on MOLT-4 leukemia is 99.8%; in the experiment with SR leukemia, 93%; in the experiment on RPMI-8226 leukemia it was 61.2%; in the experiment with OVCAR-8 ovarian, 85.8%; with OVCAR-5 ovarian, -20.3% (active); in the experiment with SK-OV-3 ovarian, 61.4%. The growth was -21.4% (active) with IGROV1 ovarian; 68.6% in the experiment with OVCAR-3 ovarian; 150% in the experiment with HS 578T breast; 82.1% in the experiment with NCI/ADR-RES ovarian; 41.4% with T-47D breast; 95.1% in the experiment with BT-549 breast. The growth with MDA-MB-435 melanoma is 125%; in the experiment on SW-620 colon, 92.4%; with MCF7 breast it was 84.8%; in the experiment on HCT-116 colon it was 68.4%; with HCC-2998 colon, 33.5%; in the experiment on KM12 colon, 101%.
For `O=P(O)(Nc1ccccc1)Nc1ccccc1`, the growth in the experiment with MOLT-4 leukemia is 43.6%; in the experiment with SR leukemia it was 104%; in the experiment with RPMI-8226 leukemia, 91.8%; in the experiment with OVCAR-8 ovarian it was 103%; in the experiment on OVCAR-5 ovarian, 90.1%; in the experiment on SK-OV-3 ovarian, 110%. For the same compound, the growth was 90.6% with IGROV1 ovarian; 94.4% in the experiment on OVCAR-3 ovarian; 94.5% in the experiment on HS 578T breast; 76.9% in the experiment with NCI/ADR-RES ovarian; 97% in the experiment with T-47D breast; 100% with BT-549 breast. Further, the growth was 88.5% in the experiment with MDA-MB-435 melanoma; 86.2% in the experiment on SW-620 colon; 97.3% in the experiment on MCF7 breast; 89.1% in the experiment with HCT-116 colon; 95.9% in the experiment on KM12 colon.
In the case of `C[C@]12C[C@H](c3ccoc3)OC(=O)[C@H]1CC[C@@]1(C)[C@@H]2[C@H]2C=C[C@]1(O)C(=O)O2`, the growth in the experiment on MOLT-4 leukemia was 96%; in the experiment on SR leukemia it was 100%; with RPMI-8226 leukemia, 95.4%; in the experiment with OVCAR-8 ovarian, 95.3%; with OVCAR-5 ovarian it was 104%; with SK-OV-3 ovarian, 95.7%. Further, the growth is 96% in the experiment with IGROV1 ovarian; 102% in the experiment with OVCAR-3 ovarian; 107% in the experiment with HS 578T breast; 106% in the experiment on NCI/ADR-RES ovarian; 103% with T-47D breast; 86.5% with BT-549 breast. The growth was 98.1% in the experiment on MDA-MB-435 melanoma; 109% in the experiment on SW-620 colon; 92.7% with MCF7 breast; 76.6% in the experiment on HCT-116 colon; 103% in the experiment on HCC-2998 colon; 104% in the experiment on KM12 colon.
On to `CCCC[C@H]1C(=O)O[C@H](C)[C@H](NC(=O)c2cccc(NC=O)c2O)C(=O)O[C@@H](C)[C@@H]1OC(=O)CC(C)C`, for which the growth in the experiment on MOLT-4 leukemia was 31.1%; in the experiment on SR leukemia, 49.4%; in the experiment with RPMI-8226 leukemia, 18.2%; in the experiment with OVCAR-5 ovarian, -27.7% (active); in the experiment with OVCAR-4 ovarian, 40.9%; in the experiment on SK-OV-3 ovarian it was 68%. Besides, the growth in the experiment with IGROV1 ovarian was 55.6%; in the experiment with OVCAR-3 ovarian, 43.4%; with HS 578T breast it was -18.5% (active); in the experiment on NCI/ADR-RES ovarian it was 1.1% (active); in the experiment on T-47D breast it was 27.9%; in the experiment on BT-549 breast, 140%. Further, the growth in the experiment on MDA-MB-435 melanoma was 39%; in the experiment with SW-620 colon, 59%; in the experiment on MCF7 breast, 38.3%; with HCT-116 colon it was 20.8%; in the experiment on HCC-2998 colon, 56.6%.
Turning to `O=c1c2ccccc2nc(-c2ccccc2Cl)n1-c1nnc(C(F)(F)F)s1`, the growth with MOLT-4 leukemia was 3.92% (active); in the experiment on SR leukemia, -6.69% (active); with RPMI-8226 leukemia, 0.839% (active); in the experiment with OVCAR-8 ovarian it was 32.7%; in the experiment with OVCAR-5 ovarian, 78.2%; with SK-OV-3 ovarian, 25.7%. For the same compound, the growth in the experiment with IGROV1 ovarian is 37.6%; with OVCAR-3 ovarian, 18.7%; in the experiment with HS 578T breast, 26.7%; with NCI/ADR-RES ovarian, 11.6%; with T-47D breast it was 43.5%; in the experiment on BT-549 breast, 22.3%. For the same compound, the growth with MDA-MB-435 melanoma is 57.8%; in the experiment on SW-620 colon it was 37.5%; in the experiment on MCF7 breast, 21.4%; in the experiment on HCT-116 colon, 16.8%; with HCC-2998 colon it was 17.6%.
Turning to `CN(C)[C@@H]1C(=O)C(C(N)=O)=C(O)[C@@]2(O)C(=O)C3=C(O)c4c(O)ccc(Cl)c4[C@@](C)(O)[C@H]3C[C@@H]12`, the growth in the experiment on MOLT-4 leukemia is 99.5% and 121%; with SR leukemia, 87.9% and 82.8%; in the experiment on RPMI-8226 leukemia, 87% and 91.1%; with OVCAR-8 ovarian, 98.7% and 91.7%; with OVCAR-5 ovarian it was 92.1% and 94.8%; in the experiment on SK-OV-3 ovarian, 90.3% and 95.8%. The growth in the experiment on IGROV1 ovarian is 78.7% and 87.2%; with OVCAR-3 ovarian, 112% and 102%; in the experiment with HS 578T breast, 94.7% and 91.7%; with NCI/ADR-RES ovarian, 104% and 109%; with T-47D breast, 91.5% and 97.7%; in the experiment with BT-549 breast, 87.6%. The growth in the experiment with MDA-MB-435 melanoma is 99.6% and 103%; in the experiment on SW-620 colon it was 101% and 97.7%; in the experiment on MCF7 breast it was 94.8% and 86.8%; in the experiment on HCT-116 colon it was 81.4% and 102%; in the experiment with HCC-2998 colon it was 92.2% and 125%; in the experiment on KM12 colon, 94.7% and 102%.
